Records with an inconclusive call do not appear. Calls of active or inactive are those of the source. Unless noted, calls follow the shape of the dose curve; as a rule, active = well fitted curve in the direction sought with a large enough effect; inconclusive = small, poorly fitted or top-dose-only effect, or another doubt; inactive = no such curve, though single readings can be large; an effect the other way counts as inactive or inconclusive.
Legend:
[1] = qHTS for differential inhibitors of proliferation of Plasmodium falciparum line HB3 (AID 1886); conditions: Potency: Plasmodium falciparum HB3 proliferation inhibition;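 also: parasites grown with compound for 72 h before SYBR Green readout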
[2] = target: Ferritin light chain (Equus caballus) (UniProt P02791); test: qHTS Validation Assay for Identification of Novel General Anesthetics (AID 2323)
How it was run: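 Competitive displacement of profluorescent 1-aminoanthracene (1-AMA, 50% saturated solution in PBS) from 10 uM horse-spleen apoferritin. Compounds incubated 10 min at room temperature; fluorescence read at 380 nm excitation/535 nm emission, normalized to free 1-AMA and complex, fitted with four-parameter Hill equation.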

[3] = target: ATP-dependent DNA helicase Q1 (Homo sapiens) (UniProt P46063); test: qHTS Validation Assay for Inhibitors of RecQ-Like Dna Helicase 1 (RECQ1) (AID 2353)
How it was run: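 50 nM RECQ1T1 preincubated 15 min with compound in Tris pH 8.0 buffer with MgCl2, DTT, Tween-20 and 2.5 ug/ml poly(dI-dC); started with 200 nM TAMRA/BHQ-2 forked duplex and 2 mM ATP. Unwinding read as fluorescence (525/598 nm), two reads 2 h apart.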

[4] = Cytometric Cell-Based qHTS for Inhibitors of the mTORC1 Signaling Pathway in MEF (Tsc2-/-, p53-/-) Cells (AID 2660);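 also: percent of cells above a phospho-rpS6 to PI ratio cutoff in each well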
How it was run: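 Immunofluorescence qHTS of rpS6 Ser235/236 phosphorylation: MEFs (Tsc2-/-, p53-/-) treated 24 h, 37 C, in DMEM + 10% FBS. Alexa-488 signal normalized to PI count, referenced to rapamycin (7.5 nM) and DMSO; PI cell number recorded for viability.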

[5] = High Content Imaging Cell-Based qHTS for Inhibitors of the mTORC1 Signaling Pathway in MEF Cells (AID 2667);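 also: Tsc2-/- p53-/- MEFs stably re-expressing wild-type Tsc2 exposed 24 h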
How it was run: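 WT MEFs (Tsc2-/-, p53-/- re-expressing Tsc2), in DMEM + 10% FBS, were treated with compound for 24 h at 37 C. Cells were then fixed and stained for phospho-rpS6 Ser235/236 with propidium iodide as cell count. Values are % positive cells, with thresholds set against rapamycin-treated cells.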

[6] = Cytometry Cell-Based qHTS for Inhibitors of the mTORC1 Signaling Pathway in MEF cells (AID 2668);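 also: Tsc2-/- p53-/- mouse embryonic fibroblasts stably re-expressing wild-type Tsc2; percent cells positive for phospho-rpS6 Ser235/236 relative to propidium iodide stain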
How it was run: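 WT MEFs (Tsc2-/-, p53-/- stably re-expressing WT Tsc2) in DMEM + 10% FBS received compounds 24 hrs after plating, for 24 hrs at 37 degree Celsius. Fixed cells stained with Alexa-488 anti-phospho-rpS6 Ser235/236 and propidium iodide; laser-scanning cytometry read-out.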

[7] = Validation screen for small molecules that induce DNA re-replication in MCF 10A normal breast cells (AID 463097); also: nearly all actives have a fitted effect of over 60% in size
How it was run: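 Readout: Hoechst nuclear fluorescence intensity, 405 ex / 500-530 em, by scanning plate imager; re-replication scored as increase in nuclei with elevated DNA content. Cells exposed to compound 48 hr, 37 C, 5% CO2 beforehand.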

[8] = target: Ubiquitin carboxyl-terminal hydrolase 2 (Homo sapiens) (UniProt O75604); test: qHTS Validation Assay for Inhibitors of Ubiquitin-specific Protease USP2a Using CHOP2 as the Reporter (AID 463106)
How it was run: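 USP2 core (10 nM final) was preincubated with compound 30 min at RT in pH 8.0 Tris/CaCl2/beta-ME/CHAPS buffer. Ub-CHOP2 and reporter substrate (25 nM final each) were then added, with fluorescence (Ex 485/Em 531) read after 60 min. Data were normalized to NEM full inhibition and fitted to concentration-response curves.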

[9] = target: DNA polymerase III PolC-type (Bacillus subtilis (strain 168)) (UniProt P13267); test: qHTS Validation Assay for the Inhibitors of DNA Replication in Gram-Positive Bacteria (AID 485295);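 also: PicoGreen fluorescence of double-stranded DNA made on primed circular M13 template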
How it was run: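 Reconstituted B. subtilis holoenzyme (Pol III, beta clamp, SSB, primase) was preincubated with compound at room temperature, then given single-stranded circular M13Gori plus dNTPs and NTPs. EDTA-containing PicoGreen stopped the reaction, and dsDNA product was read by fluorescence.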

[10] = target: Tumor susceptibility gene 101 protein (Homo sapiens) (UniProt Q99816); test: qHTS Validation Assay for Iinhibitors of HIV-1 Budding by Blocking the Interaction of PTAP/TSG101 (AID 485342; calls by dose curve)
How it was run: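 Tsg101 binding domain (10 uM final) in pH 7.5 HEPES/NaCl/Tween 20/EDTA/TCEP buffer was mixed with pin-transferred compounds, then FITC-labeled PTAP peptide (50 nM final) was added; after 20 min at r.t., fluorescence polarization was read.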

[11] = qHTS Validation Assay to Find Inhibitors of Chronic Active B-Cell Receptor Signaling (AID 485345; active = well fitted curve in the direction sought with a large enough effect in the main read-out, with a control signal flat, not every such curve was filed as active)
How it was run: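 TMD8 ABC-DLBCL cells stably carrying doxycycline-inducible IkappaBalpha–green luciferase fusion plus unfused red luciferase; compounds 46 uM to 3 nM, 4 h at 37C with doxycycline. Corrected green/red luminescence ratio normalized to 10 uM MG-132 and basal cell wells; curves fitted.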

[12] = target: Beta-2 adrenergic receptor (Homo sapiens) (UniProt P07550); test: qHTS validation assay of beta-arrestin-biased ligands of beta2-adrenergic receptor (AID 485366)
How it was run: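 Arrestin-recruitment (Tango) reporter: ligand-bound beta2-AR recruits beta-arrestin, releasing tTA, which upregulates luciferase. Titrations of up to 46 microM incubated 18 hr at 37 degrees C before luminescent readout.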

[13] = target: ATP-dependent 6-phosphofructokinase (Trypanosoma brucei brucei) (UniProt O15648); test: qHTS Validation Assay to Find Inhibitors of T. brucei phosphofructokinase (AID 485368); conditions: outcome: dose series up to 57.5 µM
How it was run: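 Steps: substrate mix (0.5 mM F6P, 0.1 mM ATP, MgCl2, TEA pH 8.0); compound; 1.25 nM T. brucei PFK; 45 min RT; ATP depletion 10 min; ADP-to-ATP detection 10 min; luminescence read; curve fitting and classification.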

[14] = Quantitative high throughput screen for delayed death inhibitors of the malarial parasite plastid, 96 hour incubation (AID 488745);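 also: luciferase-expressing P. falciparum in erythrocytes at 2% hematocrit and 0.1% parasitemia; nearly all actives have a fitted effect of over 70% in size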
How it was run: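 Growth of reporter-bearing P. falciparum in red cells is measured after 96 h with compound, covering two erythrocytic cycles. Luminescence from the integrated luciferase serves as the growth signal.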

[15] = Quantitative high throughput screen for delayed death inhibitors of the malarial parasite plastid, 48 hour incubation (AID 488752); also: nearly all actives have a fitted effect of over 65% in size
How it was run: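 One parasite generation (48 h, 37 C, 5% CO2) of luciferase-reporter P. falciparum in erythrocytes is run with test compound; decreased luminescence indicates inhibited growth.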

[16] = target: Thioredoxin reductase 1, cytoplasmic (Rattus norvegicus) (UniProt O89049); test: qHTS Assay for Substrates of Mammalian Selenoprotein Thioredoxin Reductase 1 (TrxR1) (AID 488772);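 also: NADPH fluorescence in the first read after selenite addition and not the 8 min delta; a drop in NADPH fluorescence below the no-compound background marks a TrxR1 substrate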
How it was run: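 Quantitative HTS in Tris-HCl buffer at pH 7.5 with EDTA and Tween-20, using rat TrxR1, 400 uM NADPH and 400 uM selenite (final). A fall in initial NADPH fluorescence relative to background marked substrate behaviour.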

[17] = qHTS Assay for Modulators of Human Peripheral Myelin Protein 22 (PMP22) Expression/Activity (AID 1967; active = well fitted curve in the direction sought with a large enough effect in the signal ratio; the % refers to the signal ratio)
How it was run: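 MSC80 mouse Schwann cells stably carrying Pmp22 promoter–green click beetle luciferase plus EF-alpha–red luciferase control were dosed for 24h at 37 °C. Dual-colour luminescence was filter-overlap corrected; %Activity came from green/red ratio versus untreated cells.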

[18] = target: RecQ-like DNA helicase BLM (Homo sapiens) (UniProt P54132); test: qHTS Validation Assay for Inhibitors of Bloom's syndrome helicase (BLM) (AID 2364)
How it was run: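 50 nM BLM preincubated 15 min at room temperature with compound in pH 8.0 Tris buffer containing 2.5 ug/ml poly(dI-dC); started with 200 nM TAMRA/BHQ-2 forked duplex and 2 mM ATP (final). Unwinding read as TAMRA fluorescence increase, two reads 2 h apart.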

[19] = High Content Imaging Cell-Based qHTS for Inhibitors of the mTORC1 Signaling Pathway in MEF (Tsc2-/-, p53-/-) Cells (AID 2666); conditions: at 38.3 µM (top of the series);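 also: percent of cells scored positive for phospho-rpS6 Ser235/236 immunostaining by imaging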
How it was run: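 Phospho-rpS6 (Ser235/236) immunofluorescence, normalized and scored as % positive cells using rapamycin and DMSO controls, was read in empty-vector Tsc2-/-, p53-/- MEFs after 24 h compound exposure at 37 C; propidium iodide counted cells.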

Measured: Potency

Sequence of Thioredoxin reductase 1, cytoplasmic (Rattus norvegicus) (O89049 whole entry, looked up): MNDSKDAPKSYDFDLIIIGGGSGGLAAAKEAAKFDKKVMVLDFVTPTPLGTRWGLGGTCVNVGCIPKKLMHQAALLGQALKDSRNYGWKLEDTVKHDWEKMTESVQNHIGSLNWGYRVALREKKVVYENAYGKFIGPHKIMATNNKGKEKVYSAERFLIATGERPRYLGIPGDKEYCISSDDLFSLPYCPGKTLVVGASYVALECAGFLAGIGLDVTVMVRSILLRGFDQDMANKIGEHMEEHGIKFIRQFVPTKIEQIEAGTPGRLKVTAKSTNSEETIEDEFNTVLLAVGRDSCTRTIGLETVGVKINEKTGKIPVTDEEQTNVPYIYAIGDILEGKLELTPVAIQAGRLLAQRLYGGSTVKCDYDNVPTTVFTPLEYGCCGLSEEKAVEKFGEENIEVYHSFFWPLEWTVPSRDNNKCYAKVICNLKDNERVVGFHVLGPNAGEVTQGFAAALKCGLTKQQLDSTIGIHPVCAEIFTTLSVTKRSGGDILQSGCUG
Sequence of Ferritin light chain (Equus caballus) (P02791 2-175 limits assumed): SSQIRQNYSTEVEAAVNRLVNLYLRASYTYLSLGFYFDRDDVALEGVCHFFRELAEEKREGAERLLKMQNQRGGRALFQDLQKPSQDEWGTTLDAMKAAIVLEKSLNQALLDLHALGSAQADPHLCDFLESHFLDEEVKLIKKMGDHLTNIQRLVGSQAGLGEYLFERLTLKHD
Sequence of RecQ-like DNA helicase BLM (Homo sapiens) (P54132 whole entry, looked up): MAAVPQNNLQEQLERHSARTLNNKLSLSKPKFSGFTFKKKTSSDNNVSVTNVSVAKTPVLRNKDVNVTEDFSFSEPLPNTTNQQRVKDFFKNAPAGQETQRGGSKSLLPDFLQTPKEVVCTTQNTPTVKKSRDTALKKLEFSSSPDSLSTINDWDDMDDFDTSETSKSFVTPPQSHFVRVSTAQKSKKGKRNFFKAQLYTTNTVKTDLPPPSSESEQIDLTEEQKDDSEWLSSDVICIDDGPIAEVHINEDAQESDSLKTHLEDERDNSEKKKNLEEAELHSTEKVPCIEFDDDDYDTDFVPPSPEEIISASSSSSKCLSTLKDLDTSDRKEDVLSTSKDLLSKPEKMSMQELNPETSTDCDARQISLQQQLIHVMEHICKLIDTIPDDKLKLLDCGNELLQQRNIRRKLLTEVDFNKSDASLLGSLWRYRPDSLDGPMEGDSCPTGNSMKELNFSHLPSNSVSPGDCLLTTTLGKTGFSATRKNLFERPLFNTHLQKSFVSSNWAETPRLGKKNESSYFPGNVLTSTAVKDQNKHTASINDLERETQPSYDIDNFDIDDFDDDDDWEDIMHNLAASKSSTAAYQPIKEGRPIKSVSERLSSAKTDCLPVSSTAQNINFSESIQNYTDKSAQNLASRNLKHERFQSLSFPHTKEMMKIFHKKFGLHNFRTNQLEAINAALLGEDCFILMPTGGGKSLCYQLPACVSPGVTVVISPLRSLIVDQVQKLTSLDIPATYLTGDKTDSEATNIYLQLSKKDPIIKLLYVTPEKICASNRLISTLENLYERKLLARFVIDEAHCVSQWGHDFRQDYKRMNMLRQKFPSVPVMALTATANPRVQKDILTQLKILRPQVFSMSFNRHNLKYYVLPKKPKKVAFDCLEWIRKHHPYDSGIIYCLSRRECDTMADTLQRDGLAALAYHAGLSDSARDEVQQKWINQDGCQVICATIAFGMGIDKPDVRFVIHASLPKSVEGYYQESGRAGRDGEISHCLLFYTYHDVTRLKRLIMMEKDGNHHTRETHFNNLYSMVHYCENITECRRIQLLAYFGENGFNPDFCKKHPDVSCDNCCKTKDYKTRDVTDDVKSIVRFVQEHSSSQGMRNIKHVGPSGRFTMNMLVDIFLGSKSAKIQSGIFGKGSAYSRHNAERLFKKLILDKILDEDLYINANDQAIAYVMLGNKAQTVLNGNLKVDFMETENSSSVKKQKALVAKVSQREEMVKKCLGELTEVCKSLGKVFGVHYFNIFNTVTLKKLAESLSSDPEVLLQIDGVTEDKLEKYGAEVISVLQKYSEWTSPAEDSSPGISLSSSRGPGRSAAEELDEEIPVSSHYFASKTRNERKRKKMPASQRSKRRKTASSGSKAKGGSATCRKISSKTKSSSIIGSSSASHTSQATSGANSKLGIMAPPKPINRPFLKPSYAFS
Sequence of Beta-2 adrenergic receptor (Homo sapiens) (P07550 whole entry, looked up): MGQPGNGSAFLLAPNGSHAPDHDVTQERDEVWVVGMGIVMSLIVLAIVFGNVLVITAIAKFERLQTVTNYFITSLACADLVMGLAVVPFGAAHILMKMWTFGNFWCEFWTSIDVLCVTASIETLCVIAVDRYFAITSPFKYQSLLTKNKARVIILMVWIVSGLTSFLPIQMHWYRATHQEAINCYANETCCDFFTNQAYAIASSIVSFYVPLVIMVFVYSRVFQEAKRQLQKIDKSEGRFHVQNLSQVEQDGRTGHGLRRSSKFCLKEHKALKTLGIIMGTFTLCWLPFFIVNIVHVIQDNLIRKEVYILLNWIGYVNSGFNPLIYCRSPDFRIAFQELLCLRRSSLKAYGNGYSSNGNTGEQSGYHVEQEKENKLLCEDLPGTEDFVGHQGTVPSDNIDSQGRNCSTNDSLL
Sequence of Tumor susceptibility gene 101 protein (Homo sapiens) (Q99816 whole entry, looked up, the tested form may be a part): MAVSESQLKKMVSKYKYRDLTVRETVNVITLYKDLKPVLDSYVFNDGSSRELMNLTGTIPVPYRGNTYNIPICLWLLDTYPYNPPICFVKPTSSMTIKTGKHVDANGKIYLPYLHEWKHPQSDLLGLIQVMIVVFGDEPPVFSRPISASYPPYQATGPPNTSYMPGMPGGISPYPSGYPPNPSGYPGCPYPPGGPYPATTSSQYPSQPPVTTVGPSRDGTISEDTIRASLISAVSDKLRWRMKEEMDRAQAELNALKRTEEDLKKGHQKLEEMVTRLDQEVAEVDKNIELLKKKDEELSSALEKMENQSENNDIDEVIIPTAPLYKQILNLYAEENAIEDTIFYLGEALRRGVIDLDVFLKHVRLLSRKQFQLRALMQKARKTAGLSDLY
Sequence of ATP-dependent DNA helicase Q1 (Homo sapiens) (P46063 whole entry, looked up): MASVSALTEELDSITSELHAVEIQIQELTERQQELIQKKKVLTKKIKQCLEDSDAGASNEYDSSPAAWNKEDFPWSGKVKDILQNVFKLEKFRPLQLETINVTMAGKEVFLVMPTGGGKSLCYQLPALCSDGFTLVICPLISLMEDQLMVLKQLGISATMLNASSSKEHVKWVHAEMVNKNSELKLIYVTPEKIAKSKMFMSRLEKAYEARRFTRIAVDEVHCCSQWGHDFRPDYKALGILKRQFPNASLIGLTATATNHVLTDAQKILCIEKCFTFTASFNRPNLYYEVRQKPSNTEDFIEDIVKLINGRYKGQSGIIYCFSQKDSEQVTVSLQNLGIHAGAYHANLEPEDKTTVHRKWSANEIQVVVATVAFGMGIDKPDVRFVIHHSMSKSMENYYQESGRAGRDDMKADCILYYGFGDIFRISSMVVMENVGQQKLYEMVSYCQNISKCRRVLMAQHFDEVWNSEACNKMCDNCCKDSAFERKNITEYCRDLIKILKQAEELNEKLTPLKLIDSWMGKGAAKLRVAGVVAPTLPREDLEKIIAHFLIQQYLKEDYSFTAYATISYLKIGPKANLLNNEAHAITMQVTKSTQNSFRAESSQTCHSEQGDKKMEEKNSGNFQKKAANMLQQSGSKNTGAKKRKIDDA
Sequence of ATP-dependent 6-phosphofructokinase (Trypanosoma brucei brucei) (O15648 whole entry, looked up): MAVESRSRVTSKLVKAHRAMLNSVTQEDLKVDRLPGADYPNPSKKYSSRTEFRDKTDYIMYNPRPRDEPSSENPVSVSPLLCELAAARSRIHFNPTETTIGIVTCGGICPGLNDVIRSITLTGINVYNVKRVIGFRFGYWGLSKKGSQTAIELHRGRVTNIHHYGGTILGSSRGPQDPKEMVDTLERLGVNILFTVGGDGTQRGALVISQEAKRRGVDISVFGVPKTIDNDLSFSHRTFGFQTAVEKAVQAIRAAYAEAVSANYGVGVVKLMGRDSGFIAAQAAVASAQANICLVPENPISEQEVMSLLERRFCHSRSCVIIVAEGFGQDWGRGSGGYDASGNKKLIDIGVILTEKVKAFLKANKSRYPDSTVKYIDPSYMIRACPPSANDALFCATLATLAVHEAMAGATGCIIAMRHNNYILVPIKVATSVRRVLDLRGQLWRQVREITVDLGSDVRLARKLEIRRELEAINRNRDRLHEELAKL
Sequence of Ubiquitin carboxyl-terminal hydrolase 2 (Homo sapiens) (O75604 whole entry, looked up): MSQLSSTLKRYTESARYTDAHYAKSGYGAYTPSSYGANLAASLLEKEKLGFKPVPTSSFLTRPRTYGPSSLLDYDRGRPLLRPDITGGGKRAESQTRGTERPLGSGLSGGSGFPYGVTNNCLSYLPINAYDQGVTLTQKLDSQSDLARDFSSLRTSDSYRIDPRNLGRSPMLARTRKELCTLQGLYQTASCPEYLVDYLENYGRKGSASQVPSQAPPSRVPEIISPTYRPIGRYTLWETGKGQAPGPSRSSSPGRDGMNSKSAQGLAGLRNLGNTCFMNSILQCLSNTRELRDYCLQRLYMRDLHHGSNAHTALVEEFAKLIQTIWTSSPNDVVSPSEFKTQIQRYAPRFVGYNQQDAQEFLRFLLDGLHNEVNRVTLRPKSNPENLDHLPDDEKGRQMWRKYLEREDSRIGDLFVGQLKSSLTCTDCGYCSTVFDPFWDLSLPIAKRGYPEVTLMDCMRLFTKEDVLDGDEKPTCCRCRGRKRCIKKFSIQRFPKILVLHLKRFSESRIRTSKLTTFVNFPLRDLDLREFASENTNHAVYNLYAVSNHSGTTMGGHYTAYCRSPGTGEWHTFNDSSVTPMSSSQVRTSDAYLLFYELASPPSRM

O=NN(CCCl)C(=O)NCCCl
inactive: [1] | [2] | [3] | [4] | [5] | [6] | [7] | [8] | [9] | [10] | [11] | [12] | [13] | [14] | [15] | [16]

N=c1nc(N2CCCCC2)cc(N)n1O
inactive: [1] | [17] | [2] | [3] | [18] | [4] | [5] | [6] | [7] | [8] | [9] | [10] | [11] | [12] | [14] | [15] | [16]

Nc1ccc(S(=O)(=O)Nc2ccnn2-c2ccccc2)cc1
inactive: [1] | [17] | [3] | [18] | [4] | [5] | [6] | [7] | [8] | [9] | [10] | [11] | [12] | [13] | [14] | [15] | [16]

Cc1cn[nH]c1
inactive: [1] | [2] | [3] | [18] | [4] | [19] | [5] | [6] | [7] | [8] | [9] | [10] | [11] | [12] | [14] | [15] | [16]

Cc1[nH]c(=O)c(C#N)cc1-c1ccncc1
inactive: [1] | [2] | [3] | [4] | [5] | [6] | [7] | [8] | [9] | [10] | [11] | [12] | [14] | [15] | [16]

CCCCNc1cc(C(=O)O)cc(S(N)(=O)=O)c1Oc1ccccc1
inactive: [1] | [17] | [2] | [3] | [4] | [5] | [6] | [7] | [8] | [9] | [10] | [11] | [12] | [14] | [15] | [16]

CNC[C@H](O)c1cccc(O)c1
inactive: [1] | [2] | [3] | [4] | [5] | [6] | [7] | [8] | [9] | [10] | [11] | [12] | [13] | [14] | [15] | [16]

Cc1oncc1C(=O)Nc1ccc(C(F)(F)F)cc1
inactive: [1] | [2] | [3] | [4] | [19] | [5] | [6] | [8] | [9] | [10] | [12] | [13] | [16]

O=C1CCC(N2C(=O)c3ccccc3C2=O)C(=O)N1 (stereo unspecified)
inactive: [1] | [17] | [2] | [3] | [4] | [5] | [6] | [7] | [8] | [9] | [10] | [11] | [12] | [13] | [14] | [15] | [16]

Cc1[nH]c(=O)c(C#N)cc1-c1ccc2nccn2c1
inactive: [1] | [2] | [3] | [4] | [5] | [6] | [7] | [8] | [9] | [10] | [11] | [12] | [14] | [15] | [16]

CC(C[N+](C)(C)C)OC(N)=O (stereo unspecified)
inactive: [1] | [2] | [3] | [18] | [4] | [5] | [6] | [7] | [8] | [9] | [10] | [11] | [12] | [13] | [14] | [15] | [16]

Reference: PubChem BioAssay (NCATS)
